This is one part of a sample in which hits are shown more often than they occur.
TTR transcr act = TTR transcription activation, primary screen; SH-SY5Y TTR promoter Gaussia luciferase, luminescence; 100% = recombinant luciferase protein wells; activation, % at 16.7 µM; actives 1.3% (n = 92,000); AID 1117267;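 active means activation above the mean of all tested compounds plus 3 SD, cut at about 9.5% in these data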;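 further: cells exposed to compounds for one day before reading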
HuH7 TTR inh = counter-screen for TTR activators: TTR transcription inhibitors in HuH7 cells | shares compounds with TTR transcr act | inhibition, % at 16.7 µM | HuH7 TTR promoter-Gaussia luciferase reporter, luminescence | AID 1117279 | actives 4% (n = 1,100);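 active means average inhibition above the solvent-only control wells' mean plus 3 SD, cut at about 15% in these data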;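 further: inhibitors lower well luminescence so higher value means more inhibition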
TTR up confirm = confirmation of human transthyretin transcription activators. shares compounds with TTR transcr act. SHSY5Y TTR promoter Gaussia luciferase, luminescence; 100% = purified Lucia enzyme wells, no cells. activation, % at 16.7 µM. 1,100 tested, under 10 active. AID 1117280;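 active means mean activation above a set limit taken from the earlier primary screen, cut at about 11% in these data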
Large screens that a line does not name were inactive (follow-up assays come after a bar, where shown).

CCCC/C=C1/[C@@H](CC)N(Cc2ccc(OC)cc2OC)C2=N[C@@H](c3ccccc3)CC(=O)N21	none
Cc1cccc(C(=O)Nc2c(-c3ccccc3)nc3ncccn23)c1	none
CCCCCCCCN1C(=O)[C@@H](CC(=O)N2CCSCC2)C[C@@]2(C(=O)OC)C1=C[C@H](C(C)C)O[C@@H]2C1CC1	none
O=C(NC1CCC(O)CC1)c1ccc(NS(=O)(=O)c2cccc([N+](=O)[O-])c2)cc1 (stereo not drawn)	none
CC(C)CCNC(=O)[C@H]1COC(O)([C@H](Cc2ccccc2)NC(=O)[C@@H](NC(=O)OCc2ccccc2)C(C)C)CN1C (stereo partly drawn)	none
Cc1ccc(S(=O)(=O)N2CC3(COC(C)(C)OC3)C[C@H]2CON2C(C)(C)CCCC2(C)C)cc1	none
O=C(NNC(=O)c1ccc(Cl)cc1Cl)c1csc(-c2cccnc2)n1	none
CC(=O)c1ccc(NC(=S)N2CCCCCC2)cc1	none
CCC(=O)Nc1cc(Cl)ccc1N1CCN(C(=O)CC)CC1	TTR transcr act 12 | HuH7 TTR inh inactive | TTR up confirm inactive
CCCCn1c(N)c(N(CCC(C)C)C(=O)COC(=O)c2cccnc2SC)c(=O)[nH]c1=O	none
N#Cc1cccc(NC(=O)CC2CCCC2)c1	none
O=C(O)C1CCCCC1C(=O)Nc1ccc(F)c(F)c1 (stereo not drawn)	TTR transcr act 11.9 | HuH7 TTR inh inactive | TTR up confirm inactive
O=C(NC1CCCCN(Cc2ccc(Cl)cc2)C1=O)c1ccc2ccccc2c1 (stereo not drawn)	none
Cc1ccc(CCNC(=O)C2CCC(CNc3c(N4CCC(C)CC4)c(=O)c3=O)CC2)cc1 (stereo not drawn)	TTR transcr act 23 | HuH7 TTR inh inactive | TTR up confirm inactive
OCCC#Cc1c(-c2ccsc2)sc2ccccc12	TTR transcr act 10.0 | HuH7 TTR inh inactive | TTR up confirm inactive
COc1ccc(-n2cc(CNCCCN3CCCC3=O)c(-c3ccccc3Cl)n2)cc1	none
Cc1ccc(SCc2c(C(=O)N/N=C/c3cccs3)nnn2-c2nonc2N)cc1	none
CCOC(=O)CC1(NC(=O)C2CCC(=O)N(CCc3ccccc3)C2)CCCCC1 (stereo not drawn)	TTR transcr act 13.6 | HuH7 TTR inh inactive | TTR up confirm inactive
COC(=O)c1sccc1NC(=O)CSCCc1ccccn1	none
Brc1ccc(-c2c(-c3ccsc3)sc3ccccc23)cn1	none
Cc1ccc(NC(=O)c2scc3c2CCCC3)cc1	TTR transcr act 22 | HuH7 TTR inh inactive | TTR up confirm inactive
NS(=O)(=O)c1ccc(Cc2ncc(C(F)(F)F)cc2Cl)s1	none
C[C@H](NC(=O)Cc1cccc2ccccc12)C(=O)N1CCOCC1	none
CCOP(=O)(OCC)c1ccc2c(c1)C(=O)c1ccccc1-2	none
Cc1cc(OCC(=O)Nc2ccccc2C(N)=O)c2c(C)cc(=O)oc2c1	none
Cc1cc(C(=O)C(C)Sc2cccc[n+]2[O-])c(C)n1-c1ccc(Cl)cc1 (stereo not drawn)	none
CCCC[C@H](C(=O)N(CC)c1ccccc1)[C@@H](O)c1ccc(Cl)cc1	none
COc1ccc(NC(=O)CCCCCN2C(=O)[C@@H]3Cc4ccccc4CN3C2=O)cc1Cl	none
N#Cc1c(F)cccc1NCc1cccs1	TTR transcr act 14 | HuH7 TTR inh inactive | TTR up confirm inactive
O=C(OCc1cn(Cc2cccc(F)c2)nn1)N1CCOCC1	none
O=C(CSc1nnc(CNC(=O)c2c(F)cccc2F)o1)Nc1ccc2c(c1)OCCO2	TTR transcr act 11.0 | HuH7 TTR inh inactive | TTR up confirm inactive
COc1ccc(N2C(=O)CC(N3CCN(C(=O)c4ccco4)CC3)C2=O)cc1 (stereo not drawn)	none
CCCCOCCCNC(=O)C[C@H]1C[C@@]2(C(=O)OC)C(=C[C@H](C3CCCC3)O[C@@H]2C)N(Cc2cccc3ccccc23)C1=O	none
Clc1cccc(CNc2nc(-c3ccccn3)nnc2-c2ccccc2)c1	none
O=C(Cn1c(=O)n(CCC(=O)N2CCCCC2)c(=O)c2sccc21)NCc1ccccc1	none
O=C(CCn1c(=O)oc2ccccc21)Nc1ccc(N2CCOCC2)cc1	none
O=c1c2cc3cc4c(cc3nc2ncn1CCc1ccccc1)OCO4	none
CCOC(=O)c1sc(N(Cc2ccccc2)C(=O)CCl)nc1C	none
COc1cccc(Cn2cc(COC(=O)NCC(C)C)nn2)c1	none
O=C(Nc1cccc(Cl)c1Cl)c1csc([C@H]2C[C@H](O)[C@@H](CO)O2)n1	none
CCOC(=O)C1=C(C)N=c2sc(=Cc3ccc(OCC(=O)O)cc3)c(=O)n2C1c1ccc(SC)cc1 (stereo not drawn)	none
CC(C(=O)N1CCc2ccccc21)N1CCN(Cc2ccc(Cl)cc2)CC1 (stereo not drawn)	none
NC(=O)C1CCN(c2nc(-c3ccc4c(c3)CCO4)cs2)CC1	none
O=C(CCN1CCCCC1)NCNC(=O)CCN1CCCCC1	none
CCOC(=O)c1cc(OCC)c2c(ccc3ccccc32)n1	none
COc1ccc(-c2nc(NC(=O)Cn3c(=O)oc4ccccc43)sc2C)cc1	none
O=C(OCc1ccc([N+](=O)[O-])cc1Cl)c1cnccn1	none
NC(=O)COC(=O)c1cc(=O)[nH]c2ccccc12	none
CCOc1cc(CNCCCN2CCOCC2)ccc1OCC(=O)NC(C)(C)C	none
CC(C(=O)Nc1ccc(C#N)cc1)N(C)CC(=O)Nc1cccc(F)c1 (stereo not drawn)	TTR transcr act 9.9 | HuH7 TTR inh inactive | TTR up confirm inactive
Nc1c(C(=O)CSc2nnc(-c3ccccc3)o2)c(=O)[nH]c(=O)n1C1CC1	none
O=C(O)CNC(=O)C1(N2C(=O)c3ccccc3C2=O)CCCC1	none
CCCCCn1c(=O)c(Cc2ccccc2)c(O)c2ccccc21	none
COC(=O)[C@]12C[C@H](CC(=O)N3CCSCC3)C(=O)N(Cc3ccc4c(c3)OCO4)C1=C[C@H](C(C)C)O[C@@H]2C1CC1	none
Cc1ccc(Cl)cc1NC(=O)CCS(=O)(=O)c1cccc2nonc12	none
C[C@H]1CN([C@@H](C)CO)C(=O)CCCn2nncc2CO[C@H]1CN(C)C(=O)c1cc(-c2ccccc2)on1	TTR transcr act 13.9 | HuH7 TTR inh inactive | TTR up confirm inactive
O=C(Nc1ccc2c(c1)OCCO2)C1c2ccccc2OCC(=O)N1Cc1cccnc1 (stereo not drawn)	none
CCOc1cc(CNC2CCCC2)ccc1OCc1ccccc1Cl	none
CC1(C)C=Cc2ccc(O)c(C(=O)/C=C/c3ccccc3)c2O1	none
O=C(NCc1ccccc1)OC1CC2CC1[C@H]1CCCCN1C2 (stereo partly drawn)	none
O=C(CCCCCN1C(=O)[C@@H]2Cc3ccccc3CN2C1=O)Nc1ccccc1F	TTR transcr act 11 | HuH7 TTR inh inactive | TTR up confirm inactive
CC1(c2cc([N+](=O)[O-])cc([N+](=O)[O-])c2)CC(C)(C)N(C(=O)c2ccccc2)c2ccccc21 (stereo not drawn)	TTR transcr act 14
O=C(CCCCCN1C(=O)[C@@H]2Cc3ccccc3CN2C1=O)Nc1cccc(F)c1	none
C[C@H](CO)N1C[C@H](C)[C@H](CN(C)Cc2cccc(C(F)(F)F)c2)OCc2ccccc2-c2c(n(C)c3ccccc23)C1=O	none
COCCCNCCCCOc1ccc(OCc2ccccc2)cc1	TTR transcr act 34.1 | HuH7 TTR inh inactive | TTR up confirm inactive
CCOC(=O)[C@@]12CCC3=C1N(CCC3)C(=O)[C@H](CC(=O)N1CCSCC1)C2	none
CCC(=O)N(C)C[C@H]1Oc2cc(Br)ccc2S(=O)(=O)N([C@@H](C)CO)C[C@H]1C	TTR transcr act 15 | HuH7 TTR inh inactive | TTR up confirm inactive
CC(NC(=O)C(=O)NCC1CCCO1)c1ccccc1 (stereo not drawn)	none
CCCC1CCC2(CCCN2CCOC(=O)Nc2ccc(Br)cc2)CC1 (stereo not drawn)	none
